ChEMBL document CHEMBL1157539, “Thousands of chemical starting points for antimalarial lead identification” (Nature, 2010)

The molecules below were run on Plasmodium falciparum (assay: GSK_TCMDC: Inhibition of Plasmodium falciparum Dd2 in whole red blood cells, using parasite LDH activity as an index of growth. Test compounds present at 2uM).
Assay type: functional
Molecule Cn1nccc1C(=O)NCCNCc1ccc(-c2cccc(-c3nc4cc(C(F)(F)F)ccc4[nH]3)c2)cc1.O=C(O)C(F)(F)F has an Inhibition of 99%.
COc1cc(NC(=O)/C=C/c2cccc3cc[nH]c23)ccc1OCCN(C(C)C)C(C)C.Cl gave an Inhibition of 51%.
Work on CCCCc1cc(NCC)nc(Nc2ccc(OC)cc2)n1 yielded an Inhibition of 32%.
CCCN1CCN(c2cc(S(=O)(=O)Nc3ccc(C(=O)NCc4cccc(C(F)(F)F)c4)cc3)ccc2OC)CC1.O=C(O)C(F)(F)F showed an Inhibition of 8%.
Work on CCN(CC)CCCN(C(=O)Nc1c(Cl)cncc1Cl)c1nc(-c2ccc(F)cc2)cs1 yielded an Inhibition of 93%.
In the case of Cl.O=C(Nc1ccc(NC2=NCCN2)cc1)c1ccc(C(=O)Nc2ccc(NC3=NCCN3)cc2)cc1, the Inhibition is reported as 86%.
In the case of CN(CCCCNC(=O)c1cc2ccccc2[nH]1)C1CC2(CCN(C(=O)OC(C)(C)C)CC2)c2ccccc21 (stereo not given), the Inhibition is reported as 75%.
For NC(=O)c1cc(-c2ccccc2)cc2c(C3CCC(NCc4ccccc4)C3)c[nH]c12 (stereo not given), the Inhibition was 30%.
With N=C(N)NCCCN(Cc1ccccc1)c1ccc(Cl)cc1.O=S(=O)(O)O the Inhibition was 98%.
COc1ccc(S(=O)(=O)NC2CCN(c3ccnc4cc(Cl)ccc34)C2)cc1.O=C(O)C(F)(F)F (stereo not given) gave an Inhibition of 86%.
With Cl.O=C(Nc1cccc(Cl)c1Cl)N1CCc2cc3nccc(N4CCN5CCC[C@H]5C4)c3cc21 the Inhibition was 100%.
With O=C(c1ccc(-c2ccc(-c3nc4cc(C(F)(F)F)ccc4[nH]3)s2)cc1)N1CCCCC1CN1CCC(O)C1 (stereo not given) the Inhibition was 80%.
With Cl.O=[N+]([O-])c1cccc(-c2nc3cc(C4=NC5CCCCC5N4)ccc3[nH]2)c1 (stereo not given) the Inhibition was 81%.
COC(=O)[C@@H](NC(=O)[C@H](CC(C)C)Nc1ccc(C#N)c2ccccc12)c1ccc(O)cc1.O=C(O)C(F)(F)F gave an Inhibition of 87%.
COc1ccc(CN2CCC(N3CCc4cc(NC(=O)c5cc(C)on5)ccc43)C2)cc1Cl (stereo not given) gave an Inhibition of 91%.
Molecule CN1CCCc2cc(NC(=O)c3cc(-c4ccc(Cl)cc4)cs3)ccc2C1.O=C(O)C(F)(F)F has an Inhibition of 34%.
Molecule Fc1cccc(C=NN=c2cc[nH]c3ccc(C(F)(F)F)cc23)c1 has an Inhibition of 97%.
Nc1nccc2ccc(-c3ccc(OCc4ccccc4)cc3)cc12.O=C(O)C(F)(F)F was tested, and the Inhibition was 67%.
In the case of O=C(C=Cc1ccc(Cl)c(Cl)c1)NCCCCCN1CCC(CCNC(=O)c2sc3ccccc3c2Cl)CC1, the Inhibition is reported as 6%.
In the case of CCCCCCCn1c(=N)n(CC(O)c2ccc(Cl)c(Cl)c2)c2ccccc21.Cl (stereo not given), the Inhibition is reported as 100%.
Molecule O=C(Nc1cccc(-c2ccc(-c3nc4ccccc4[nH]3)cc2)c1)c1csnn1 has an Inhibition of 21%.
For CCc1ccc(CN(CCCOc2cccc(CC(=O)NCc3c[nH]cn3)c2)Cc2ccc(-n3ccnc3)cc2)cc1, the Inhibition was 28%.
Work on O=C(Nc1nc2cc(S(=O)(=O)NCc3ccc(Cl)c(Cl)c3)ccc2n1CCCN1CCCC1)c1ccc(Cl)cc1.O=C(O)C(F)(F)F yielded an Inhibition of 16%.
In the case of COc1ccc(-c2csc3ncnc(Cl)c23)cc1OC, the Inhibition is reported as 84%.
Molecule O=C(Nc1ccccc1)N(Cc1cccc(-c2cccc(CNCc3ccc4c(c3)OCO4)c2)c1)C1CCN(Cc2ccccc2)CC1.O=C(O)C(F)(F)F has an Inhibition of 84%.

Each molecule was assayed on HepG2 (assay: GSK_TCMDC: Percent inhibition of human HepG2 cell line. Test compounds present at 10uM.).
Assay type: functional
Molecule O=c1cc(NCCCNCc2cc(Br)ccc2F)[nH]c2ccccc12 has an Inhibition of 0%.
In the case of Cc1cc2nc(-c3ccc(C(=O)NC4CCN(Cc5ccccc5)CC4)cc3)[nH]c2cc1C, the Inhibition is reported as 0%.
COc1ccc(-c2ccc(CNC(=O)c3ccc(Cl)cc3)c(F)c2)cc1CN1CCCN(C)CC1.O=C(O)C(F)(F)F gave an Inhibition of 25%.
With COc1ccc(CCN(C)CCOc2ccc(NC(=O)c3cccc4cc5ccccc5nc34)cc2)cc1OC the Inhibition was 37%.
For CN1CCN(c2ccnc3ccc(NC(=O)Nc4ccc5ccccc5c4)cc23)CC1.Cl, the Inhibition was 2%.
COC(=O)c1cccc(CNCc2cccc(-c3ccc(-c4nc5cccc(C)c5[nH]4)s3)c2)c1.O=C(O)C(F)(F)F was tested, and the Inhibition was 0%.
Molecule O=C(c1ccc(O)c(-c2cc(Cl)cc(Cl)c2)c1)N1CCCC1 has an Inhibition of 3%.
With Cc1cccc2nc(-c3cccc(-c4ccc(NC(=O)c5cnn6cccnc56)cc4)c3)[nH]c12 the Inhibition was 99%.
Molecule COc1ccc(-c2nc(NC(=O)Cc3cccc(OC)c3)sc2C)cc1 has an Inhibition of 1%.
CCC(C)CC(=O)Nc1ccc(OC)c(S(=O)(=O)N[C@@H]2CCN(C#N)C2)c1 (stereo not given in full) gave an Inhibition of 16%.
For Cc1cccc(Nc2c(-c3cc(Br)ccc3O)nc3ncccn23)c1, the Inhibition was 0%.
N=C(N)NC(=O)Nc1cc(Br)c(Cl)c(Br)c1 showed an Inhibition of 0%.
Br.c1cc(C2=NC3CCCCC3N2)ccc1OCCCCCOc1ccc(C2=NC3CCCCC3N2)cc1 (stereo not given) gave an Inhibition of 80%.
For COc1nc2c(N3CCN(CCNCc4ccc5c(n4)NC(=O)CO5)CC3)ccnc2cc1F.Cl, the Inhibition was 18%.
In the case of Cc1cccc2nc(-c3cccc(-c4ccc(CNCc5cnn(-c6ccccc6)n5)cc4)c3)[nH]c12.O=C(O)C(F)(F)F, the Inhibition is reported as 20%.
In the case of Cn1nccc1C(=O)NCCNCc1ccc(-c2cccc(-c3nc4cc(C(F)(F)F)ccc4[nH]3)c2)cc1.O=C(O)C(F)(F)F, the Inhibition is reported as 51%.
COc1cc(NC(=O)/C=C/c2cccc3cc[nH]c23)ccc1OCCN(C(C)C)C(C)C.Cl was tested, and the Inhibition was 11%.
CCCCc1cc(NCC)nc(Nc2ccc(OC)cc2)n1 showed an Inhibition of 30%.
CCCN1CCN(c2cc(S(=O)(=O)Nc3ccc(C(=O)NCc4cccc(C(F)(F)F)c4)cc3)ccc2OC)CC1.O=C(O)C(F)(F)F was tested, and the Inhibition was 27%.
CCN(CC)CCCN(C(=O)Nc1c(Cl)cncc1Cl)c1nc(-c2ccc(F)cc2)cs1 was tested, and the Inhibition was 37%.
With Cl.O=C(Nc1ccc(NC2=NCCN2)cc1)c1ccc(C(=O)Nc2ccc(NC3=NCCN3)cc2)cc1 the Inhibition was 15%.
Work on CN(CCCCNC(=O)c1cc2ccccc2[nH]1)C1CC2(CCN(C(=O)OC(C)(C)C)CC2)c2ccccc21 (stereo not given) yielded an Inhibition of 12%.
For NC(=O)c1cc(-c2ccccc2)cc2c(C3CCC(NCc4ccccc4)C3)c[nH]c12 (stereo not given), the Inhibition was 99%.
Molecule N=C(N)NCCCN(Cc1ccccc1)c1ccc(Cl)cc1.O=S(=O)(O)O has an Inhibition of 0%.
For COc1ccc(S(=O)(=O)NC2CCN(c3ccnc4cc(Cl)ccc34)C2)cc1.O=C(O)C(F)(F)F (stereo not given), the Inhibition was 12%.
Work on Cl.O=C(Nc1cccc(Cl)c1Cl)N1CCc2cc3nccc(N4CCN5CCC[C@H]5C4)c3cc21 yielded an Inhibition of 9%.
Work on O=C(c1ccc(-c2ccc(-c3nc4cc(C(F)(F)F)ccc4[nH]3)s2)cc1)N1CCCCC1CN1CCC(O)C1 (stereo not given) yielded an Inhibition of 90%.
Work on Cl.O=[N+]([O-])c1cccc(-c2nc3cc(C4=NC5CCCCC5N4)ccc3[nH]2)c1 (stereo not given) yielded an Inhibition of 4%.
Molecule COC(=O)[C@@H](NC(=O)[C@H](CC(C)C)Nc1ccc(C#N)c2ccccc12)c1ccc(O)cc1.O=C(O)C(F)(F)F has an Inhibition of 4%.
COc1ccc(CN2CCC(N3CCc4cc(NC(=O)c5cc(C)on5)ccc43)C2)cc1Cl (stereo not given) showed an Inhibition of 15%.
In the case of CN1CCCc2cc(NC(=O)c3cc(-c4ccc(Cl)cc4)cs3)ccc2C1.O=C(O)C(F)(F)F, the Inhibition is reported as 15%.
For Fc1cccc(C=NN=c2cc[nH]c3ccc(C(F)(F)F)cc23)c1, the Inhibition was 0%.
Nc1nccc2ccc(-c3ccc(OCc4ccccc4)cc3)cc12.O=C(O)C(F)(F)F showed an Inhibition of 40%.
In the case of O=C(C=Cc1ccc(Cl)c(Cl)c1)NCCCCCN1CCC(CCNC(=O)c2sc3ccccc3c2Cl)CC1, the Inhibition is reported as 27%.
CCCCCCCn1c(=N)n(CC(O)c2ccc(Cl)c(Cl)c2)c2ccccc21.Cl (stereo not given) was tested, and the Inhibition was 99%.
Work on O=C(Nc1cccc(-c2ccc(-c3nc4ccccc4[nH]3)cc2)c1)c1csnn1 yielded an Inhibition of 31%.
For CCc1ccc(CN(CCCOc2cccc(CC(=O)NCc3c[nH]cn3)c2)Cc2ccc(-n3ccnc3)cc2)cc1, the Inhibition was 1%.
O=C(Nc1nc2cc(S(=O)(=O)NCc3ccc(Cl)c(Cl)c3)ccc2n1CCCN1CCCC1)c1ccc(Cl)cc1.O=C(O)C(F)(F)F showed an Inhibition of 57%.
COc1ccc(-c2csc3ncnc(Cl)c23)cc1OC was tested, and the Inhibition was 0%.
In the case of O=C(Nc1ccccc1)N(Cc1cccc(-c2cccc(CNCc3ccc4c(c3)OCO4)c2)c1)C1CCN(Cc2ccccc2)CC1.O=C(O)C(F)(F)F, the Inhibition is reported as 96%.
